Read-out in assay [1]: Monokine induced gamma interferon (MIG), CXCL9 (gene 4283)
Briefly: BSK_hDFCGF_MIG: BioMAP Diversity Plus: hDFCGF Assay for Monokine induced gamma interferon (MIG) Biomarker Activity (AID 2283063). Conditions: primary human foreskin fibroblasts; actives raise or lower the signal. The method, boiled down:
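Fibroblasts (human foreskin, primary) dosed, 24 h, MIG by ELISA; fit bidirectional vs DMSO.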

Read-out in assay [2]: Vascular cell adhesion molecule 1 (VCAM1), VCAM1 (gene 7412)
Nature of the assay: BSK_hDFCGF_VCAM1: BioMAP Diversity Plus: hDFCGF Assay for Vascular cell adhesion molecule 1 (VCAM1) Biomarker Activity (AID 2283065).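 On AC50: VCAM-1 protein level quantified by ELISA after 24 h chemical exposure.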 The conditions noted are these: primary human foreskin fibroblasts; actives raise or lower the signal. The method, boiled down: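 ELISA read-out of VCAM-1 on human skin fibroblasts, 24 h post-dose; gain or loss of signal fitted bidirectionally against DMSO baseline.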

Read-out in assay [3]: Intercellular Adhesion Molecule 1 (ICAM1), ICAM1 (gene 3383)
Briefly: BSK_KF3CT_ICAM1: BioMAP Diversity Plus: KF3CT Assay for Intercellular Adhesion Molecule 1 (ICAM1) Biomarker Activity (AID 2283067). Conditions: primary human keratinocytes with fibroblasts; actives raise or lower the signal. The method, boiled down:
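ELISA readout of ICAM-1; KF3CT human skin co-culture (keratinocytes + foreskin fibroblasts), 24 h post-dose; gain/loss fit vs DMSO baseline.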

Read-out in assay [4]: Interferon-gamma inducible Protein 10 (IP10), CXCL10 (gene 3627)
Briefly: BSK_KF3CT_IP10: BioMAP Diversity Plus: KF3CT Assay for Interferon-gamma inducible Protein 10 (IP10) Biomarker Activity (AID 2283068). Conditions: primary human keratinocytes with fibroblasts; actives raise or lower the signal. In a few lines: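 ELISA read-out of IP-10 after 24 h chemical dosing of human skin primary co-culture (keratinocytes, foreskin fibroblasts). Gain or loss of signal relative to DMSO, bidirectional curve fit.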

Assay [5] in a line: BSK_KF3CT_SRB: Viability Assessment in the BioMAP Diversity Plus: KF3CT Assay (AID 2283069).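 Further: total protein by sulforhodamine B staining as a cytotoxicity measure; read 24 h after compound addition.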 The conditions noted are these: primary human keratinocytes with fibroblasts. The method, boiled down: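 Human keratinocyte and foreskin fibroblast co-culture exposed to chemical for 24 h. Total protein measured in parallel cultures by 0.1% sulforhodamine B staining after 10% TCA fixation, read at 560 nm; bidirectional fit relative to DMSO.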

Read-out in assay [6]: TIMP metallopeptidase inhibitor 2 (TIMP2), TIMP2 (gene 7077)
Nature of the assay: BSK_KF3CT_TIMP2: BioMAP Diversity Plus: KF3CT Assay for TIMP metallopeptidase inhibitor 2 (TIMP2) Biomarker Activity (AID 2283071). Conditions: primary human keratinocytes with fibroblasts; actives raise or lower the signal. The method, boiled down: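 Cells: human keratinocytes co-cultured with foreskin fibroblasts. Treat with chemical, 24 h. Measure TIMP-2 by ELISA; fit curves bidirectionally vs DMSO baseline.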

Read-out in assay [7]: Transforming growth factor beta 1 (TGFb1), TGFB1 (gene 7040)
Nature of the assay: BSK_KF3CT_TGFb1: BioMAP Diversity Plus: KF3CT Assay for Transforming growth factor beta 1 (TGFb1) Biomarker Activity (AID 2283072). The conditions noted are these: primary human keratinocytes with fibroblasts; actives raise or lower the signal. The method, boiled down: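 Primary human skin cells (keratinocytes, foreskin fibroblasts) were co-cultured, exposed to test chemical and sampled at 24 h. TGF-b1 levels were measured by ELISA and fitted bidirectionally relative to DMSO.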

Read-out in assay [8]: C-C motif chemokine 2 (Homo sapiens) (UniProt P13500)
Briefly: BSK_KF3CT_MCP1: BioMAP Diversity Plus: KF3CT Assay for Monocyte Chemoattractant Protein 1 (MCP1/CCL2) Biomarker Activity (AID 2283073). The conditions noted are these: primary human keratinocytes with fibroblasts; actives raise or lower the signal. In a few lines:
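KF3CT skin co-culture (keratinocytes/foreskin fibroblasts), 24 h post-dose; MCP-1 by ELISA; gain/loss of signal fit bidirectionally vs DMSO baseline.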

Read-out in assay [9]: Matrix Metallopeptidase 9 (MMP9), MMP9 (gene 4318)
Briefly: BSK_KF3CT_MMP9: BioMAP Diversity Plus: KF3CT Assay for Matrix Metallopeptidase 9 (MMP9) Biomarker Activity (AID 2283074).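 On AC50: MMP9 protein level quantified by ELISA in the co-culture.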 Conditions: primary human keratinocytes with fibroblasts; actives raise or lower the signal. The method, boiled down: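 Human keratinocyte and foreskin fibroblast co-culture exposed to chemicals for 24 h; MMP9 biomarker measured by ELISA, bidirectional fitting relative to DMSO; cytotoxicity tracked by SRB total protein staining in parallel cultures.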

Read-out in assay [10]: urokinase plasminogen activator (uPA), PLAU (gene 5328)
Nature of the assay: BSK_KF3CT_uPA: BioMAP Diversity Plus: KF3CT Assay for urokinase plasminogen activator (uPA) Biomarker Activity (AID 2283075). The conditions noted are these: primary human keratinocytes with fibroblasts; actives raise or lower the signal. In a few lines: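 Primary human keratinocyte/foreskin fibroblast co-culture exposed to chemical; uPA measured by ELISA at 24 h. Bidirectional fit versus DMSO, with parallel SRB total-protein staining for cytotoxicity.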

Read-out in another assay: CD40, CD40 (gene 958)
Nature of the assay: BSK_LPS_CD40: BioMAP Diversity Plus: LPS Assay for CD40 Biomarker Activity (AID 2283076). The conditions noted are these: primary human HUVEC with PBMC; actives raise or lower the signal. The method, boiled down:
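ELISA readout of CD40 in HUVEC/PBMC co-culture (BSK_LPS system), 24 h post-dosing; bidirectional curve fit, DMSO baseline; parallel SRB total-protein staining for cytotoxicity.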

Read-out in assay [11]: Interleukin-8 (IL8), CXCL8 (gene 3576)
Nature of the assay: BSK_LPS_IL8: BioMAP Diversity Plus: LPS Assay for Interleukin-8 (IL8) Biomarker Activity (AID 2283078). The conditions noted are these: primary human HUVEC with PBMC; actives raise or lower the signal. In a few lines: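 HUVEC + PBMC co-culture, LPS-activated; test chemicals dosed, IL-8 read by ELISA at 24 h. Bidirectional curve fit vs DMSO baseline (gain or loss of signal).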

Assay [12] is described as follows: BSK_LPS_SRB: Viability Assessment in the BioMAP Diversity Plus: LPS Assay (AID 2283079).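 Further: total protein by sulforhodamine B absorbance as a cytotoxicity measure; measured one day after compound addition; fitted in both directions against DMSO so loss or gain of signal counts.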 Conditions: primary human HUVEC with PBMC. In a few lines:
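HUVEC + PBMC co-culture, LPS-stimulated; compound 24 h. 10% TCA fix, 0.1% SRB stain, A560. Bidirectional fit vs DMSO.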

Read-out in assay [13]: Interleukin-1 alpha (IL1a), IL1A (gene 3552)
Nature of the assay: BSK_LPS_IL1a: BioMAP Diversity Plus: LPS Assay for Interleukin-1 alpha (IL1a) Biomarker Activity (AID 2283080). The conditions noted are these: primary human HUVEC with PBMC; actives raise or lower the signal. The method, boiled down:
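HUVEC/PBMC co-culture, LPS system; 24 h after dosing; IL-1a by ELISA; gain or loss of signal fitted bidirectionally vs DMSO baseline.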

Read-out in assay [14]: Plasminogen activator inhibitor-1 (PAI1), SERPINE1 (gene 5054)
Briefly: BSK_hDFCGF_PAI1: BioMAP Diversity Plus: hDFCGF Assay for Plasminogen activator inhibitor-1 (PAI1) Biomarker Activity (AID 2283066). Conditions: primary human foreskin fibroblasts; actives raise or lower the signal. The method, boiled down: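 Primary dermal fibroblasts (human foreskin), hDFCGF system; compound 24 h; PAI-1 by ELISA; bidirectional fit vs DMSO control.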

Read-out in assay [15]: Interleukin-1 alpha (IL1a), IL1A (gene 3552)
Nature of the assay: BSK_KF3CT_IL1a: BioMAP Diversity Plus: KF3CT Assay for Interleukin-1 alpha (IL1a) Biomarker Activity (AID 2283070). Conditions: primary human keratinocytes with fibroblasts; actives raise or lower the signal. The method, boiled down:
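Primary human keratinocyte plus foreskin fibroblast co-culture, dosed and measured at 24 h in 96-well plates. IL-1a level quantified by ELISA; bidirectional fit relative to DMSO.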

The nature of assay [16]: BSK_LPS_PGE2: BioMAP Diversity Plus: LPS Assay for Prostaglandin E2 (PGE2) Biomarker Activity (AID 2283082).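 On AC50: secreted prostaglandin E2 measured by ELISA in LPS-stimulated co-culture.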 Conditions: primary human HUVEC with PBMC; actives raise or lower the signal. In a few lines:
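LPS-activated HUVEC/PBMC co-culture; cmpd dosed, 24 h; PGE2 by ELISA; bidirectional fit vs DMSO; SRB (0.1%, TCA-fixed, 560 nm) in parallel plates for overt cytotox.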

Read-out in assay [17]: E-selectin (Homo sapiens) (UniProt P16581)
Nature of the assay: BSK_LPS_Eselectin: BioMAP Diversity Plus: LPS Assay for Eselectin Biomarker Activity (AID 2283077). The conditions noted are these: primary human HUVEC with PBMC; actives raise or lower the signal. In a few lines:
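ELISA readout of E-selectin, 24 h post-dose, HUVEC + PBMC co-culture (LPS system). Gain or loss of signal vs DMSO baseline, bidirectional fit.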

Molecules are shown by their SMILES. The source made the active and inactive calls. How the source made its calls: active means hit-call score of the fitted dose curve at least 0.9, where 1 is the maximum; inactive means score below 0.9.

Chain of E-selectin (Homo sapiens) (P16581 whole entry, looked up): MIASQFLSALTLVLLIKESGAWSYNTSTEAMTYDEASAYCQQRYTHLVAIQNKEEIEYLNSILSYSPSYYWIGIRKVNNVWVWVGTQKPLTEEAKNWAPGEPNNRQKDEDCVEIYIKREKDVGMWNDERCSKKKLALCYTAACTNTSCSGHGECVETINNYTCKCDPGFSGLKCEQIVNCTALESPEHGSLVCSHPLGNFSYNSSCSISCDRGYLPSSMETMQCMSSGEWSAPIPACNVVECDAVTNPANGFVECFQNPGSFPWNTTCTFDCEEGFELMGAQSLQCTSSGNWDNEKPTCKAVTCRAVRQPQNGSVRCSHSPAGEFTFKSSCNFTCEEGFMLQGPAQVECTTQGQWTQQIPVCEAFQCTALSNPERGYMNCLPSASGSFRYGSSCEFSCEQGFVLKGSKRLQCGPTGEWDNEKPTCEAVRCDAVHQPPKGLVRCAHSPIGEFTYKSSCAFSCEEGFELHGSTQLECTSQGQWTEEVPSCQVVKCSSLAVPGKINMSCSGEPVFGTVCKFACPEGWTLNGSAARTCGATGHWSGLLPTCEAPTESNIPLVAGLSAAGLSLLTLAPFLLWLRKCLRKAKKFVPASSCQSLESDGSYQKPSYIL

Usually AC50 stands for the concentration giving half of the maximal activity seen. Regarding `CNS(=O)(=O)c1cc(C(=O)N2CCC(CCN3C4CCC3CC(n3c(C)nc5ccccc53)C4)(c3cccc(F)c3)CC2)c(Cl)cc1F` (configuration not stated), the outcome in assay [1], in [2], in assay [3], in [4], in [5] and in assay [6] was inactive. In addition, the outcome in assay [8] and in assay [10] was inactive. Further, the AC50 in [7] was 32.4 µM (active); in assay [9] it was 20 µM (active); with CD40, CD40 (gene 958) it was 20 µM (active); in assay [11], 20 µM (active); in [12], 17.4 µM (active); in assay [13], 23.5 µM (active).

Turning to `CC(C)CCO`, the result in [1], in assay [2], in [14], in assay [3], in [4] and in assay [5] was inactive. The outcome in [15] is “inactive”; in assay [6], “inactive”; in assay [7], “inactive”; in assay [9], “inactive”; in [10], “inactive”; with CD40, CD40 (gene 958), “inactive”. Further, the result in [11], in assay [12], in [13] and in assay [16] was inactive.

On to `O=C(O)c1cc(N=Nc2ccc(S(=O)(=O)Nc3ccccn3)cc2)ccc1O`, for which the result in [1], in assay [2], in [14], in assay [3], in assay [4] and in assay [5] was inactive. Besides, the outcome was “inactive” in assay [6]; “inactive” in assay [7]; “inactive” in [8]; “inactive” in [9]; “inactive” in assay [10]; “inactive” with CD40, CD40 (gene 958). Further, the outcome in assay [11], in [12] and in assay [13] was inactive.

Consider `COc1ccc2sc(C(=O)Nc3nnn[nH]3)c(OC(C)C)c2c1`, for which the AC50 in assay [1] was 15.5 µM (active); in assay [2], 12.2 µM (active); in assay [14], 6.57 µM (active); in assay [3], 24 µM (active); in [4], 25.4 µM (active); in assay [5], 26.1 µM (active). The AC50 in [6] is 19.9 µM (active); in assay [7], 19.9 µM (active); in [8], 16.7 µM (active); in assay [9] it was 27 µM (active); in assay [10], 29.5 µM (active); with CD40, CD40 (gene 958) it was 7.18 µM (active). Moreover, the AC50 in assay [17] was 23.4 µM (active); in assay [11], 28.5 µM (active); in assay [12], 9.83 µM (active); in assay [13] it was 13.2 µM (active); in [16] it was 34.1 µM (active).

The record behind these values is PubChem BioAssay (EPA / NIEHS).
